Only some compounds are listed: those with a hit (about 1.3% of all), similar ones and a draw of the others.
EBV gp42 inh – inhibitors of Epstein-Barr virus glycoprotein 42; Q1HVG2; Fluorescence polarization binding assay, mP read-out; inhibition, % (tested at 21.74 µM); 220,000 compounds, 0.42% hits; AID 1085; in the data active = inhibition above about 50%
MCL1-BIM inh – inhibitors of human MCL1 binding to BIM-BH3 peptide; GST-MCL1 / FITC-Bim-BH3 fluorescence polarization; AID 2057; inhibition, % at 10.9 µM; 320,000 compounds, 0.68% hits; Q07820;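 active = inhibition above the mean inhibition of all tested compounds plus 3 SD, set per campaign, cut at about 40% in these data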;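 also: 0% = DMSO wells and 100% = unlabeled Bim-BH3 peptide control; higher means more loss of mP so more displacement of Bim peptide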
MEX-5 binding – C. elegans MEX-5 TCR-2 RNA binding activity. MEX-5/FITC-TCR2 RNA binding, fluorescence polarization; active compounds read low. activity score (negative = inhibition of binding), % at 10 µM. 300,000 compounds, 0.38% hits. AID 1832;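 active = inhibition past about -25% in most replicates, and total fluorescence under double the plate's negative control median, limit read from the data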;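 also: 0% = DMSO and -100% = 5 µM competing unlabeled TCR2 RNA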
BCLXL inh – Bcl-xL (human) inhibition | Q07817 | GST-Bcl-xL / FITC-Bim BH3 peptide fluorescence polarization | inhibition, % at 10.9 µM | 320,000 compounds, 0.7% hits | AID 2129;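 active = inhibition above the mean of all tested compounds plus 3 SD, cutoff set per campaign, cut at about 30% in these data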;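 also: 0% = DMSO wells and 100% = unlabeled Bim-BH3 peptide competitor; inhibitors lower millipolarization by displacing the labeled peptide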
Target sequence (Q07817 whole entry, looked up): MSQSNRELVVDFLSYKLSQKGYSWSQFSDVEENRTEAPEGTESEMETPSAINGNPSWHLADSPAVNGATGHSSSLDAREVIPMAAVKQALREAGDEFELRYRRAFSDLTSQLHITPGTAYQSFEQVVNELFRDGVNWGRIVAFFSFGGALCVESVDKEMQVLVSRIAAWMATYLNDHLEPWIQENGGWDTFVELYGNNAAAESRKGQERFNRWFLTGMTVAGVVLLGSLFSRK
GLD-1 TGE inh – GLD-1-TGE RNA interaction inhibition (C. elegans); Q17339; purified GLD-1 + fluorescein TGE RNA, fluorescence polarization; inhibition, % at 5.96 µM; 320,000 compounds, 0.44% hits; AID 2280;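 active = percent inhibition above a per-plate cutoff, the plate mean of test compounds plus 3 SD, cut at about 30% in these data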;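 also: 0% = DMSO wells with GLD-1 and probe and 100% = wells lacking GLD-1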
Bcl-xL conf – Bcl-xL (human) inhibition, MCL1 counter-screen confirmation | shares compounds with MCL1-BIM inh | GST-Bcl-xL / FITC-Bim BH3 peptide FP binding | inhibition, % at 10.9 µM | 1,700 compounds, 54% hits | AID 2166;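 active = inhibition above a cutoff equal to the mean inhibition of all tested compounds plus 3 SD, cut at about 30% in these data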;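 also: 0% = DMSO wells and 100% = unlabeled Bim BH3 control peptide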
MCL1 inh confirm – confirmation of human MCL1 and BIM-BH3 interaction inhibitors; inhibition, % at 10.9 µM; shares compounds with MCL1-BIM inh; GST-MCL1 / FITC-Bim-BH3 fluorescence polarization; 1,700 compounds, 61% hits;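 active = inhibition above the average of all tested compounds plus 3 SD, cut at about 40% in these data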;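 also: 0% = DMSO wells and 100% = unlabeled Bim-BH3 control peptide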
The depositor's hits bear a star; ? = inconclusive; · = no result given; + = active, no number.

SMILES	EBV gp42 inh	MCL1-BIM inh	MEX-5 binding	BCLXL inh	GLD-1 TGE inh	Bcl-xL conf	MCL1 inh confirm
C=CCSC1=N/C(=C\C=C\c2ccco2)C(=O)S1	-14	47*	0	13	0	3	27
COCCCNC(=O)c1ccc2c3c(onc13)-c1ccccc1C2=O	184*	+	-79*	+	197*	+	+
CCOC(=O)c1c(-c2ccccc2)csc1NC(=O)/C(C#N)=C/c1ccc(O)c(OC)c1	-66	-96	1	-66	-75	·	·
CSc1nc(NCCOCCO)c2sc3nc(-c4ccco4)c4c(c3c2n1)CCC4	9	69*	1	23	-9	23	67*
Cc1ccc(C2Nc3cccc4cccc(c34)N2)s1	-3	61*	-2	51*	22	16	8
CN1C[C@H](C(=O)N[C@]2(C)O[C@@]3(O)[C@@H]4CCCN4C(=O)[C@H](Cc4ccccc4)N3C2=O)CC2c3cccc4[nH]cc(c34)C[C@H]21 (some centres undefined)	·	12	·	14	22	·	·
COc1cc(C2C3=C(CC(C)(C)CC3=O)Nc3ccccc3N2C(C)=O)cc(OC)c1OC (centres undefined)	·	-7	3	0	-3	·	·
CCOCC(=O)Nc1c(C(=O)Nc2ccc3c(c2)OCCO3)oc2ccccc12	1	3	0	5	-3	·	·
C=CC[C@H](CC(=O)N[C@H](CO)Cc1ccccc1)C(=O)N[C@@H](COC(=O)[C@@H](CC=C)Cc1ccc(F)cc1)Cc1c[nH]c2ccccc12	·	·	·	·	0	·	·
COc1ccc2c(c1)CC/C(=C/c1ccncc1)C2=O	2	-2	0	5	-4	·	·
O=C(NNC(=O)c1cc(Br)ccc1Cl)c1csc(N2CCOCC2)n1	·	6	-3	3	-1	·	·
CCCCNC1=CC(=O)C(=O)c2ccccc21	-15	-1	0	5	1	·	·
COc1ccc2ccc3c(c2c1)N=C[C@]1(O3)N(C)c2ccccc2C1(C)C	-20	57*	2	40*	5	39*	39
CC1(OC(=O)C2CCCC2)C(=O)C=C2C=C(c3ccsc3)N(CCc3ccccn3)C=C2C1=O (centres undefined)	9	56*	-7	48*	37*	13	18
O=C(O)c1ccc(S(=O)(=O)Nc2ccc(O)c(Sc3nc4ccccc4s3)c2)cc1	0	43*	-4	26	7	29	59*
CCOC(=O)c1cc2n(c1/N=C/N(C)C)-c1ccccc1C2=O	151*	+	?	192*	169*	186*	+
CC(=O)c1c(C(C)=O)c(C)n(-c2cccc([N+](=O)[O-])c2)c1C	-8	8	-1	5	1	·	·
O=C(N/N=C/c1ccccc1O)NC12CC3CC(CC(C3)C1)C2	·	4	-1	2	5	·	·
O=C(Cc1ccc(NS(=O)(=O)c2cccc(C(F)(F)F)c2)cc1)NCCN1CCOCC1	·	-5	0	-3	9	·	·
O=C(COC(=O)c1ccc(O)cc1O)NC12CC3CC(CC(C3)C1)C2	·	158*	·	139*	100*	11	16
COc1ccc(C(CNC(=O)C(Cc2ccccc2)NC(N)=O)N(C)C)cc1 (centres undefined)	·	8	2	5	-9	·	·
CC1CCN(CC(=O)NCc2ccco2)CC1	-29	68*	2	2	1	6	-5
CCCCC1=CC2=CC(=O)C(C)(OC(=O)c3ccco3)C(=O)C2=CO1 (centres undefined)	·	49*	-36*	43*	62*	33*	62*
COc1ccccc1CNC(=O)COC(=O)/C=C/c1ccc2ccccc2n1	·	·	·	·	1	·	·
O=C1C=C(NNC(=O)c2ccncc2)CC(c2ccccc2)C1 (centres undefined)	2	72*	-18	75*	126*	26	39
CCOc1cc(/C=C2\CCCc3c2nc2ccccc2c3C(=O)O)ccc1OC	·	166*	-16	143*	145*	15	12
